Measured values published in PubChem BioAssay (NCI).
Compounds without any hit were thinned out: in the full panel of roughly 79,000, 15% have a hit. Unmarked numbers belong to inactive results. The source made the active and inactive calls. Rule as the data show it: active = growth inhibition above about 70%; inactive = the rest.

Key:
[1] = NCI Yeast Anticancer Drug Screen. Data for the rad50 strain (AID 155);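 also: 0% = growth of vehicle-only cultures of the same strain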; conditions: S. cerevisiae rad50 strain growth inhibition, stronger effect = higher value
Summary of the method: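 Yeast carrying a defined DNA repair defect were exposed to test compounds, and growth was compared with vehicle-treated controls to give percent inhibition.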

[2] = NCI Yeast Anticancer Drug Screen. Data for the mec2-1 strain (AID 157); conditions: S. cerevisiae mec2-1 strain, stronger effect = higher value
Summary of the method: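 Growth inhibition is read against vehicle-treated controls after compound exposure of the mec2-1 yeast strain, which is defective in DNA damage repair or cell cycle control.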

[3] = NCI Yeast Anticancer Drug Screen. Data for the sgs1 mgt1 strain (AID 161);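 also: 0% = growth of cultures given vehicle only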; conditions: S. cerevisiae sgs1 mgt1 strain, stronger effect = higher value
Summary of the method: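 Growth of a repair-deficient yeast mutant was monitored after compound treatment and expressed as inhibition relative to vehicle-treated cultures.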

[4] = NCI Yeast Anticancer Drug Screen. Data for the cln2 rad14 strain (AID 165);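 also: 0% = growth equal to vehicle treated cultures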; conditions: S. cerevisiae cln2 rad14 strain, stronger effect = higher value
Summary of the method: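 Growth inhibition, relative to vehicle-treated controls, is the read-out. The test organism is a yeast strain with defined genetic alterations, cln2 rad14.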

[5] = NCI Yeast Anticancer Drug Screen. Data for the bub3 strain (AID 167); conditions: S. cerevisiae bub3 mutant strain, stronger effect = higher value
Summary of the method: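 Compounds were applied to a genetically altered yeast strain carrying a cell-cycle control defect. Growth inhibition was scored against vehicle-treated controls.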

[6] = NCI Yeast Anticancer Drug Screen. Data for the mlh1 rad18 strain (AID 175); conditions: S. cerevisiae mlh1 rad18 strain growth inhibition, stronger effect = higher value
Summary of the method: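 Cells of a genetically altered yeast strain, deficient in DNA damage repair, were treated with compound. Their growth was then compared with that of vehicle-treated cultures to give inhibition.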

[7] = at 5.0 µM (retest, dose inferred, filed as 0.5)
[8] = at 50.0 µM (retest, dose inferred, filed as 5.0)

Structure (SMILES)	growth inhibition [1, 7] [%]	growth inhibition [1, 8]	growth inhibition ([1]; at 50.0 µM)	growth inhibition [2, 7] [%]	growth inhibition [2, 8]	growth inhibition ([2]; at 50.0 µM)	growth inhibition [3, 7] [%]	growth inhibition [3, 8]	growth inhibition ([3]; at 50.0 µM)	growth inhibition [4, 7] [%]	growth inhibition [4, 8]	growth inhibition ([4]; at 50.0 µM)	growth inhibition [5, 7]	growth inhibition [5, 8]	growth inhibition ([5]; at 50.0 µM)	growth inhibition [6, 7] [%]	growth inhibition [6, 8]	growth inhibition ([6]; at 50.0 µM)
COc1ccc(/C(C#N)=C(/N)SCc2ccccc2Cl)cc1	-3	14%	90.9% (active)	-2	14%	64.9%	10	36%	97.2% (active)	-7	15%	66.8%	3%	49%	83.5% (active)	-1	34%	90% (active)
COc1cc(C2C(Cl)C(=O)N2NC(=O)c2ccc(NC(C)=O)cc2)cc(OC)c1OC (stereo not given)	1	-16%	-8.6%	-9	-16%	-10.1%	-9	-7%	8.15%	-16	-5%	19.1%	3%	-2%	-9.3%	-10	3%	12.3%
CCOC(=O)c1ccc(N(CCC(O)CN=[N+]=[N-])S(=O)(=O)c2ccc(C)cc2)cc1 (stereo not given)	9	66%	57%	11	23%	19.4%	18	63%	53.4%	0	3%	40.6%	-4%	49%	5.9%	29	84% (active)	55.1%
NC(=S)N1N=C2c3ccccc3CCC[C@H]2[C@@H]1c1ccccc1	23	34%	73.2% (active)	16	27%	70.1% (active)	21	43%	77.1% (active)	12	13%	63.9%	25%	47%	74.2% (active)	17	48%	69.5%
Cc1cc(OC(=O)CCl)ccc1C(C)(C)C	1	12%	56.4%	2	13%	40.5%	0	1%	56.4%	5	5%	5.5%	0%	5%	30.5%	2	18%	84.6% (active)
Cc1ccc2[nH]c3c(c2c1)[n+]([O-])c1ccccc1[n+]3[O-]	5	16%	-17.4%	3	-4%	35.5%	-8	-13%	5.8%	-4	-7%	-22.5%	-8%	-6%	37.3%	-6	7%	-0.5%
OC(Cc1ccccc1)(Cc1ccccc1)c1ccccc1	20	98% (active)	88.5% (active)	13	99% (active)	78.2% (active)	-3	99% (active)	78% (active)	3	98% (active)	93.9% (active)	-14%	97% (active)	88.3% (active)	-6	99% (active)	96% (active)
Cc1ccccc1N1C(=O)c2ccccc2C1=O	1	8%	61.1%	-6	11%	98.8% (active)	1	7%	90.1% (active)	6	9%	83.3% (active)	1%	16%	98.2% (active)	0	8%	84% (active)
COc1ccc(C=Nc2ccccc2O)cc1	26	44%	59.1%	15	22%	32.2%	11	15%	39.5%	-2	13%	-15.9%	81% (active)	74% (active)	76.6% (active)	38	54%	67.4%
Cc1cccc(N2C(=O)c3ccccc3C2(c2ccccc2)N2CCCCC2)c1 (stereo not given)	-1	-5%	65%	0	-1%	28%	4	2%	73.7% (active)	2	-2%	75.3% (active)	-2%	-6%	50.3%	-2	-9%	58.5%
CC(=O)NCC1OC2COC(c3ccccc3)OC2C(NC(=O)c2ccccc2)C1OC(=O)c1ccccc1 (stereo not given)	15	10%	22.4%	15	10%	11.8%	-11	-13%	2.3%	6	-15%	6.7%	8%	5%	7.55%	15	9%	91.3% (active)
O=C(O)c1c([N+](=O)[O-])cc(C(F)(F)F)cc1[N+](=O)[O-]	-20	6%	-1.7%	0	13%	4.3%	1	11%	14.9%	9	43%	-29.6%	1%	10%	-3.55%	43	9%	29%
O=C(c1ccc(OCC(O)CN2CCN(c3ccccc3)CC2)cc1)c1cc2ccccc2c2ccccc12 (stereo not given)	13	85% (active)	61%	12	78% (active)	82.8% (active)	17	49%	44.6%	3	80% (active)	91.5% (active)	10%	91% (active)	89.3% (active)	9	87% (active)	96.2% (active)
CCCCCCCCCc1cc(=O)[nH]c(=S)[nH]1	17	74% (active)	85.1% (active)	6	72% (active)	77.7% (active)	25	65%	79.3% (active)	-13	58%	50.5%	8%	77% (active)	85.9% (active)	20	84% (active)	86.8% (active)
CN(C)CCCNc1c2ccccc2nc2ccc([N+](=O)[O-])cc12	16	80% (active)	68.3%	13	70% (active)	25.6%	21	80% (active)	20.7%	19	54%	52.5%	11%	59%	39.5%	31	84% (active)	29.2%
CC1=C(C(=O)OCCO[N+](=O)[O-])C(c2cccc([N+](=O)[O-])c2)C(C(=O)OC(C)C)=C(C)N1 (stereo not given)	13	91% (active)	79.2% (active)	10	92% (active)	83% (active)	-22	91% (active)	87.5% (active)	-3	87% (active)	81.5% (active)	-3%	88% (active)	85.3% (active)	12	95% (active)	71% (active)
Cc1ccc(C)c(N(c2ccccc2[N+](=O)[O-])S(C)(=O)=O)c1	5	20%	99.5% (active)	19	36%	99.5% (active)	5	22%	99.6% (active)	5	21%	99.3% (active)	-2%	16%	99.4% (active)	-5	10%	99.2% (active)
Cc1ccc2[nH]c3c(c2c1)CCC/C3=N/N=C(N)N	26	93% (active)	63%	14	100% (active)	83% (active)	24	99% (active)	90.8% (active)	22	99% (active)	91% (active)	21%	99% (active)	89.2% (active)	29	97% (active)	90.8% (active)
CC(C)/C=C1\CCOC1=O	0	9%	36.3%	-3	1%	14.8%	1	5%	39.8%	5	3%	44.5%	-3%	4%	-0.55%	0	6%	21.7%
C1=C(c2ccccc2)SC=C(c2ccccc2)S1	-5	-26%	-15.7%	-14	-16%	8.75%	-2	40%	-0.9%	-9	-9%	-3.15%	23%	47%	83% (active)	-6	-8%	-5.45%
